# About 83,000 compounds went through this panel and 20% of them were active in at least one assay; those are over-represented in the sample as a whole.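 Plates (96-well) were seeded with cells, treated with compound at one concentration, and incubated for 48 hours before percent growth was determined.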 A number with no mark means an inactive call. Activity calls are given as the source filed them. Rule for the calls: active = growth percent below 10; inactive = the rest.
# System: T-47D breast
# Test: NCI-60 one-dose screen, 48 h (100 = growth as untreated, 0 = no growth, -100 = all killed)
# Conditions: 10 µM
row,SMILES,growth
1,COc1cc2cc(C(=O)N3C[C@@H](CCl)c4c3cc(OC(=O)N3CCN(C)[C@@H]5CSSC[C@H]53)c3ccccc43)[nH]c2c(OC)c1OC,-11.8% (active)
2,CC1=C(CCC=O)C2=C(C)C3(CC3)[C@@](C)(O)C(=O)C2=C1,-41.3% (active)
3,COC(=O)C[C@](O)(CCC(C)C)C(=O)O[C@@H]1C(OC)=C[C@]23CCCN2CCc2cc4c(cc2[C@H]13)OCO4,-24% (active)
4,O=C(/C=C/c1ccc(Cl)cc1)c1nc2ccccc2n1Cc1ccc(F)cc1,7.93% (active)
5,CC[C@]12C=CCN3CC[C@@]4(c5ccc(OC)cc5N(C)[C@H]4[C@@](O)(C(=O)OC)[C@@H]1OC(=O)CCC[P+](C1CCCCC1)(C1CCCCC1)C1CCCCC1)[C@@H]32,-1.81% (active)
6,CC1=C2C(=C[C@@](C)(COP(=O)(Oc3ccccc3)Oc3ccccc3)[C@@H]2O)C(=O)[C@@](C)(O)C12CC2,-47.8% (active)
7,CC(=O)Oc1ccccc1C(=O)NC([Se])=NC1CCCCC1,-9.49% (active)
8,CCOP(=O)(CC(F)(F)C(F)(F)F)OCC,17.3%
9,CC(C)C[C@H](NC(=O)CNC(=O)C[C@H]1O[C@@H]2OC3(C)CC[C@H]4[C@H](C)CC[C@@H]([C@H]1C)[C@@]24OO3)B(O)O,-32.8% (active)
10,C[C@H]1[C@@H](Oc2ccc(-c3cn(-c4ccnc5cc(Cl)ccc45)nn3)cc2)O[C@@H]2OC3(C)CC[C@H]4[C@H](C)CC[C@@H]1[C@@]24OO3,25.6%
11,C[C@H]1[C@H](OC(=O)CCC(=O)N(CCCc2cn(-c3ccc([N+](=O)[O-])cc3)nn2)CCNc2ccnc3cc(Cl)ccc23)O[C@@H]2OC3(C)CC[C@H]4[C@H](C)CC[C@@H]1[C@@]24OO3,37.1%
12,COc1cc2cc(C(=O)N3C[C@@H](CCl)c4c3cc(OC(=O)N3CCN(C)[C@@H]5CSSC[C@@H]53)c3ccccc43)[nH]c2c(OC)c1OC,-5.73% (active)
13,COc1cc2cc(C(=O)N3C[C@@H](CCl)c4c3cc(OC(=O)N3CCN(C(=O)CCC(=O)N5CCN(C)CC5)[C@@H]5CSSC[C@@H]53)c3ccccc43)[nH]c2c(OC)c1OC,1.49% (active)
14,COC(=O)c1ccc(-n2cc(CCCN(CCNc3ccnc4cc(Cl)ccc34)C(=O)CCC(=O)O[C@@H]3O[C@@H]4OC5(C)CC[C@H]6[C@H](C)CC[C@@H]([C@H]3C)[C@@]46OO5)nn2)cc1,37.6%
15,O=C([Se]C1C=CCCC1)c1ccc(C(=O)[Se]C2C=CCCC2)s1 (stereo not given),-48.1% (active)
16,O=C(/C=C/c1cccc(Br)c1)c1nc2ccccc2n1Cc1ccc(F)cc1,17.9%
17,CC[C@]12C=CCN3CC[C@@]4(c5ccc(OC)cc5N(C)[C@H]4[C@@](O)(C(=O)OC)[C@@H]1OC(=O)CCC[P+](c1ccc(C)cc1)(c1ccc(C)cc1)c1ccc(C)cc1)[C@@H]32,-78.4% (active)
18,O=C(NC([Se])=NC1CCCCC1)c1ccccc1,46%
19,O=C(/C=C/c1ccc(F)cc1)c1nc2ccccc2n1Cc1ccc(F)cc1,16.6%
20,O=C(/C=C/c1ccccc1)c1nc2ccccc2n1Cc1ccc(Br)cc1,-31.3% (active)
21,C=CC[Se]C(=O)c1cncc(C(=O)[Se]CC=C)c1,-42.2% (active)
22,COc1ccc(OC)c(/C=C/C(=O)c2nc3ccccc3n2Cc2ccc(F)cc2)c1,10.5%
23,O=C(/C=C/c1ccc(F)cc1)c1nc2ccccc2n1Cc1ccc(Br)cc1,-52.5% (active)
24,CC[C@]12C=CCN3CC[C@@]4(c5ccc(OC)cc5N(C)[C@H]4[C@@](O)(C(=O)OC)[C@@H]1OC(=O)CCCC[P+](c1ccc(C)cc1)(c1ccc(C)cc1)c1ccc(C)cc1)[C@@H]32,-64.5% (active)
25,CC(C)N=C([Se])NC(=O)c1cccs1,79.4%
26,CC1=C(CCC=NNC(N)=O)C2=C(C)C3(CC3)[C@@](C)(O)C(=O)C2=C1,-38.1% (active)
27,Cc1ccc2[nH]c(=S)n(-c3ccc(F)cc3)c(=O)c2c1,93.5%
28,C#CC[Se]C(=O)c1ccc2n[se]nc2c1,62.9%
29,CC1=C(COCCOC(=O)c2ccc(S(=O)(=O)F)cc2)C2=C(C)C3(CC3)[C@@](C)(O)C(=O)C2=C1,-13.2% (active)
30,CC12CCC3(CCC(=O)NCCCNc4ccnc5cc(Cl)ccc45)[C@@](C)(OO[C@]3(C)O1)O2,36.9%

# From PubChem BioAssay (NCI)
